M1 ag = human M1 muscarinic receptor agonism; CHO-K1 hM1, Fluo-8 calcium fluorescence, agonist mode; 0% DMSO, 100% acetylcholine EC100; actives 0.33% (n = 360,000); AID 588814; P11229; activation, % at 3 µM;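 active = activation above the run's mean compound activation plus 3 SD, cut at about 16% in these data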;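 note: peak over basal fluorescence ratio within a 140 s kinetic read after compound addition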
Target sequence (P11229 whole entry, looked up): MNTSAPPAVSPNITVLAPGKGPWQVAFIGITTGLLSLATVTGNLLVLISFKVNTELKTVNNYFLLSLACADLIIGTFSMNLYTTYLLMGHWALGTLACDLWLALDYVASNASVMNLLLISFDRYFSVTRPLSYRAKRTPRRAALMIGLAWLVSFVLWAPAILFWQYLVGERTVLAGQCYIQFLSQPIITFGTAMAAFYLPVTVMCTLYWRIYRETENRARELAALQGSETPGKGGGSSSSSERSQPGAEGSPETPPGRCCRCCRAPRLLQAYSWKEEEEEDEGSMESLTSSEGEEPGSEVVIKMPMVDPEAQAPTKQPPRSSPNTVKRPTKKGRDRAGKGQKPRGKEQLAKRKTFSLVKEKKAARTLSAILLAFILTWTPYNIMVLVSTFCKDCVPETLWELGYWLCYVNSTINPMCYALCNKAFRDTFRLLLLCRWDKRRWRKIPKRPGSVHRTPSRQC
CHO-K1 Ca ag = M1 agonist counterscreen hit in parental CHO-K1 cells; Fluo-8 calcium fluorescence; scaled to maximal ATP response, vehicle zero; activation, % at 3 µM; actives 0.48% (n = 360,000); AID 602248; in the data active = activation above about 15%;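 note: untransfected CHO-K1 host cells lacking M1 receptor as counterscreen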
M1 antag = blocks human M1 muscarinic receptor. P11229. actives 1.3% (n = 360,000). inhibition, % at 3 µM. CHO-K1 hM1, Fluo-8 calcium fluorescence, ACh EC80 antagonist;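 active = percent inhibition above its own plate's cutoff, namely the mean of that plate's compound wells plus 3 SD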;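 note: peak over basal fluorescence ratio during 140 s after agonist addition; 0% = ACh EC80 plus DMSO and 100% = DMSO alone without agonist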
CHO-K1 Ca antag = M1 antagonist counterscreen hit in parental CHO-K1 cells; inhibition, % at 3 µM; ATP-induced calcium, Fluo-8 fluorescence; AID 602250; actives 0.6% (n = 360,000);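 active = inhibition above a per-plate cutoff, the plate's mean sample inhibition plus 3 SD, cut at about 24% in these data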;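 note: 0% = DMSO plus EC80 ATP and 100% = DMSO alone without ATP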
M1 PAM parental = counter-screen for M1 PAMs: effect in parental CHO-K1 cells; ATP EC20, Fluo-8 calcium fluorescence; 0% at ATP EC20, 100% at ATP max; activation, % at 3 µM; actives 0.02% (n = 360,000); AID 602247;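 active = activation above the run cutoff, the mean activation of all test compounds plus 3 SD, cut at about 40% in these data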;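 note: peak over basal fluorescence ratio in a 140 s read after ATP addition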
M1 PAM = potentiates human M1 receptor response to acetylcholine | actives 0.088% (n = 360,000) | P11229 | CHO-K1 hM1, Fluo-8 calcium fluorescence, ACh EC20; 0% = ACh EC20, 100% = maximal ACh | activation, % at 3 µM | AID 588819; in the data active = activation above about 19%, passing the limit was not always enough
Starred values were filed as active, the others as inactive. An excerpt weighted towards active compounds, which were near 2.3% of everything screened.

SMILES	M1 ag	CHO-K1 Ca ag	M1 antag	CHO-K1 Ca antag	M1 PAM parental	M1 PAM
Cc1c(Cl)cccc1NC(=S)NC1CCN(C(C)C)CC1	6	0	-6	-10	-5	7
COc1ccc(COCC(O)CN2CCC(C(N)=O)CC2)cc1OC (stereo not given)	-5	19*	-6	10	17	10
OC[C@@H]1CN(Cc2ccc(F)cc2)C[C@H](n2cnc3c(N4CCCC4)ncnc32)O1	2	1	-18	-5	1	10
Cc1cc([N+](=O)[O-])cc2c1NC(=O)C2(O)N1CCCCCC1 (stereo not given)	-7	15*	-2	3	25	0
Cc1ccc(S(=O)(=O)n2ccc3c2CCCC3=O)cc1	-8	1	54*	7	8	-27
CCc1nc2ccc(C(=O)Nc3cc(-c4ccccc4)ccc3OC)cn2c1N(C)CCC(C)C	-2	37*	-20	-13	11	8
NS(=O)(=O)c1ccc(CNS(=O)(=O)c2cc(Cl)ccc2Cl)cc1	-1	0	-6	13	-1	9
CN(C(=O)CSc1cc(Cl)ccc1Cl)C1CCS(=O)(=O)C1 (stereo not given)	-2	0	-29	-9	6	23
CC1(OC(=O)C2CCCC2)C(=O)C=C2C=C(c3ccsc3)N(C3CCCCC3)C=C2C1=O (stereo not given)	-4	0	10	6	-6	-12
O=C(Nc1ccc([N+](=O)[O-])cc1)c1ccccc1F	-7	1	-2	-22	19	3
CCCC(=O)Nc1ccccc1-c1nnc(SC)[nH]c1=O	-1	0	1	28*	5	7
CCC(C)c1ccccc1OCCCCN1CCCC1 (stereo not given)	-9	2	48*	-9	22	-22
Cc1c(NC(=O)[C@@H](NC(=O)c2ccc(Cl)c([N+](=O)[O-])c2)C(C)C)c(=O)n(-c2ccccc2)n1C	-5	0	-1	4	2	3
O=C(NC(NC(=S)Nc1ccccc1)C(Cl)(Cl)Cl)c1cccc(Cl)c1 (stereo not given)	4	14	30*	32*	-10	-16
Cc1cc(N2CCOCC2)nc(NCc2ccccc2)n1	-3	16*	21	4	-9	-23
Cc1cc(C)nc(NC(=NCCc2c[nH]c3ccccc23)NC(=O)c2ccco2)n1	1	4	29*	-3	17	-4
O=C(NNc1ccnc2cc(Cl)ccc12)C1CCCCC1	-4	12	32*	14	-9	-10
Cc1ccc(-n2nnnc2CNC(=O)c2ccc3c(c2)OCO3)cc1C	-7	0	63*	-6	-7	-24
O=S(=O)(Nc1cccnc1)c1ccc(C2CCCCC2)cc1	6	10	27*	22	9	-19
CCNC(=O)c1c(NC(=O)c2cc(-c3cc(C)ccc3O)n[nH]2)sc2c1CCCC2	-5	0	-6	12	-8	3
CCCNC(=O)C1(C)CCN(Cc2ccc(Oc3ccccc3)cc2)C1 (stereo not given)	-6	3	14	-9	9	-20
COc1ccc(C(=O)Nc2ccccc2C(=O)NCc2ccco2)cc1OC	1	4	20*	3	16	-12
CC1(C(=O)NS(=O)(=O)Cc2ccccc2C(F)(F)F)CCN1C(=O)c1ccco1 (stereo not given)	-2	0	-16	-9	11	12
CCC(=O)c1ccc(OCc2ccccc2)c(OC)c1	-9	0	-11	-14	17	5
CC(C)CNC(=O)NC(=O)COC(=O)Cn1cnc2ccccc2c1=O	-4	0	3	-1	-2	1
SMILES	M1 ag	CHO-K1 Ca ag	M1 antag	CHO-K1 Ca antag	M1 PAM parental	M1 PAM
CC(O)CN(C)CC/C=C1/c2ccccc2CSc2ccccc21 (stereo not given)	-10	1	63*	8	-7	-24
COc1ccc(-n2nc(C(=O)NCC(=O)Nc3cc(OC)c(OC)c(OC)c3)c3ccccc3c2=O)cc1	-2	6	27*	2	-14	-13
COCCCN1CC(=O)N2C(c3ccccc3)c3[nH]c4ccccc4c3C[C@H]2C1=O (stereo not given in full)	-8	1	-9	-11	-10	3
Cc1nc2ccccn2c1-c1csc(NCc2ccco2)n1	-1	5	-3	-2	-8	4
O=c1c2ccccc2nnn1-c1ccc(Br)cc1	-1	6	19	0	-5	-7
COc1cc(C2CC(=O)C3=C(C2)Nc2ncnn2C3c2cccs2)cc(OC)c1OC (stereo not given)	1	0	-14	-10	14	21
O=C(/C=C/c1ccc([N+](=O)[O-])cc1)N1CCN(S(=O)(=O)c2cccs2)CC1	-4	1	-18	-10	17	7
CC(C)(CO)NCc1cc(Br)ccc1OCc1ccccc1	-10	1	-1	-21	13	5
COCCNC(=S)N1CCC(NC(=O)c2ccco2)CC1	-3	0	-18	-16	18	11
O=C(c1ccc(S(=O)(=O)Nc2ccccc2)cc1)N1CCCC(C(F)(F)F)C1 (stereo not given)	31*	15*	5	26*	-30	8
COc1ccc(-n2nc(C(=O)NCC(=O)Nc3cccc(NC(C)=O)c3)c3ccccc3c2=O)cc1	0	3	10	-6	2	0
Cc1ccc(S(=O)(=O)n2c(N)nc3cc(C)c(C)cc32)cc1	-11	0	20*	-3	-4	-20
COc1ccccc1-n1nc(C(=O)NCc2ccco2)c2ccccc2c1=O	-2	0	15*	1	4	-14
CCOC(=O)c1ccc(CNCc2ccc(Br)cc2)cc1	3	0	65*	9	-11	-17
CC1(C(=O)NS(=O)(=O)c2ccc(F)cc2F)CCN1C(=O)Cc1ccc(Cl)cc1Cl (stereo not given)	-3	0	0	27*	-9	-1
COc1ccc(C(=O)c2cn[nH]c2-c2cc(Cl)ccc2O)cc1	4	2	5	24*	12	2
COc1cc(NC(=O)COc2cc3oc(=O)cc(C)c3cc2Cl)cc(OC)c1OC	-2	1	-1	-8	-5	7
COc1ccc(C(CNc2ncnc3sc(C)c(C)c23)N(C)C)cc1 (stereo not given)	-12	1	23*	-14	26	-28

From PubChem BioAssay
